# Measured values reported in the supplement of paper PMC8728848.
# Many of the other results were omitted from the sample, so the strongest signals are more common in it than they were.
# B1: truncCC1G-10077 (Coprinopsis cinerea) (protein)
# chain: MHHHHHHHHPLPSPGPGWVLIQNGGTGKFLCSTPSGDIGTADGPETVYDYSVQWRFIQREYTGVYHVVNRATGAYLRQIGTSMPSIGLAEENDDELKDWWMLETYDNSEIGLASIISRWTGNVLDHYGGVSVQALDNNTENSYRSWAIIPARDWLTSFSLVNGQGGLCLAAQYAREETRLSTTANVNDFHAQWVFRKPSGSSGYTIQNKYNNHYVGGTSARWELVVCCNKYFGIRNTSTQKYLAIEDGQVTFQDQDMTDRKQCWELCSGRATDTSGNDYDLIYMDDDLLEVMIPWVGDKQGDLKHYIEKRATKKPPKDKGGWQLPAAGLIKKPKFNDIRQLLQELIEQWEWDVVNEEREQIQTLVSIDEAEARRLLGRRPHPDIVAAYQRSRSSTLFRIDRQGYFNIAGDRYVNIQGQYGDDSYFHIALPVGVRFGREQIRRFLRDSLDRSTSVTITPTTCKPPSGGPDYNRDPDSDGDNSWIKWTIAVVGTSAIKHSEL
# Assays:
# Assay in all cases: glycan array binding signal (z-score within array); higher = stronger binding
# Conditions in all cases: glycan notation: IUPAC condensed, linker removed
# [1] = target: Fuc(a1-2)Gal(b1-3)GlcNAc(b1-2)Man(a1-3)[Fuc(a1-2)Gal(b1-3)GlcNAc(b1-2)Man(a1-6)]Man(b1-4)GlcNAc(b1-4)GlcNAc
# Summary of the method: (§1)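 Glycan array data were curated from 3228 arrays in the Consortium for Functional Glycomics database and kept only where the protein sequence was available. Glycan names were converted to IUPAC-condensed notation, and columns mapping to the same glycan were averaged. The binding signal is a within-array Z-score, averaged across arrays of the same protein sequence at different concentrations or buffers and across linkers. Negative Z-scores can be read as non-binding.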
# Fuc(a1-2)Gal(b1-4)Glc = target: Fuc(a1-2)Gal(b1-4)Glc
# Summary of the method: as §1
# [2] = target: Fuc(a1-2)Gal(b1-4)GlcNAc(b1-3)[Fuc(a1-2)Gal(b1-4)GlcNAc(b1-6)]GalNAc
# Summary of the method: as §1
# [3] = target: Fuc(a1-2)Gal6S(b1-3)GlcNAc6S
# Summary of the method: as §1
# [4] = target: Fuc(a1-2)[Gal(a1-3)]Gal(b1-4)[Fuc(a1-3)]GlcNAc
# Summary of the method: as §1
# [5] = target: Fuc(a1-2)[GalNAc(a1-3)]Gal(b1-3)GlcNAc(b1-3)GalNAc
# Summary of the method: as §1
# [6] = target: Fuc(a1-2)[GalNAc(a1-3)]Gal(b1-4)Glc
# Summary of the method: as §1
# [7] = target: Fuc(a1-2)[GalNAc(a1-4)]Gal(b1-4)GlcNAc
# Summary of the method: as §1
# [8] = target: Fuc(a1-3)[Gal(b1-4)]GlcNAc(b1-6)GalNAc
# Summary of the method: as §1
# [9] = target: Gal(b1-4)GlcNAc(b1-2)Man(a1-3)[Gal(b1-4)GlcNAc(b1-2)Man(a1-6)]Man(b1-4)GlcNAc(b1-4)[Fuc(a1-6)]GlcNAc
# Summary of the method: as §1
# [10] = target: Gal(b1-4)GlcNAc(b1-2)Man(a1-3)[GlcNAc(b1-4)][Gal(b1-4)GlcNAc(b1-2)Man(a1-6)]Man(b1-4)GlcNAc(b1-4)GlcNAc
# Summary of the method: as §1
# [11] = target: Gal(b1-4)GlcNAc(b1-2)[Gal(b1-4)GlcNAc(b1-6)]Man(a1-6)[GlcNAc(b1-4)][Gal(b1-4)GlcNAc(b1-2)Man(a1-3)]Man(b1-4)GlcNAc(b1-4)GlcNAc
# Summary of the method: as §1
# [12] = target: Gal(b1-4)GlcNAc(b1-3)Gal(b1-4)GlcNAc(b1-2)[Gal(b1-4)GlcNAc(b1-3)Gal(b1-4)GlcNAc(b1-6)]Man(a1-6)[Gal(b1-4)GlcNAc(b1-3)Gal(b1-4)GlcNAc(b1-2)Man(a1-3)]Man(b1-4)GlcNAc(b1-4)GlcNAc
# Summary of the method: as §1
# [13] = target: Gal(b1-4)GlcNAc(b1-3)Gal(b1-4)GlcNAc(b1-3)Gal(b1-4)GlcNAc
# Summary of the method: as §1
# [14] = target: Gal(b1-4)GlcNAc(b1-3)Gal(b1-4)GlcNAc(b1-3)Gal(b1-4)GlcNAc(b1-3)Gal(b1-4)GlcNAc(b1-2)Man(a1-3)[Gal(b1-4)GlcNAc(b1-3)Gal(b1-4)GlcNAc(b1-3)Gal(b1-4)GlcNAc(b1-3)Gal(b1-4)GlcNAc(b1-2)Man(a1-6)]Man(b1-4)GlcNAc(b1-4)[Fuc(a1-6)]GlcNAc
# Summary of the method: as §1
# [15] = target: Gal(b1-4)GlcNAc(b1-3)[Gal(b1-4)GlcNAc(b1-6)]Gal(b1-4)GlcNAc
# Summary of the method: as §1
# [16] = target: Gal(b1-4)GlcNAc(b1-3)[GlcNAc(b1-6)]Gal(b1-4)GlcNAc
# Summary of the method: as §1
# [17] = target: GalNAc(b1-3)Gal(a1-4)Gal(b1-4)GlcNAc
# Summary of the method: as §1
# GlcA(b1-6)Gal = target: GlcA(b1-6)Gal
# Summary of the method: as §1
# [18] = target: GlcNAc(b1-3)Gal(b1-3)GalNAc
# Summary of the method: as §1
# [19] = target: GlcNAc(b1-3)Gal(b1-4)GlcNAc(b1-3)Gal(b1-4)GlcNAc(b1-2)Man(a1-3)[GlcNAc(b1-3)Gal(b1-4)GlcNAc(b1-3)Gal(b1-4)GlcNAc(b1-2)Man(a1-6)]Man(b1-4)GlcNAc(b1-4)GlcNAc
# Summary of the method: as §1
# [20] = target: GlcNAc(b1-3)Gal(b1-4)GlcNAc(b1-3)Gal(b1-4)GlcNAc(b1-3)Gal(b1-4)GlcNAc(b1-2)[GlcNAc(b1-3)Gal(b1-4)GlcNAc(b1-3)Gal(b1-4)GlcNAc(b1-3)Gal(b1-4)GlcNAc(b1-6)]Man(a1-6)[GlcNAc(b1-3)Gal(b1-4)GlcNAc(b1-3)Gal(b1-4)GlcNAc(b1-3)Gal(b1-4)GlcNAc(b1-2)Man(a1-3)]Man(b1-4)GlcNAc(b1-4)[Fuc(a1-6)]GlcNAc
# Summary of the method: as §1
# [21] = target: GlcNAc(b1-4)GlcNAc(b1-4)GlcNAc(b1-4)GlcNAc(b1-4)GlcNAc(b1-4)GlcNAc
# Summary of the method: as §1
# [22] = target: Man(a1-3)[Man(a1-6)]Man(a1-6)[Man(a1-3)]Man
# Summary of the method: as §1
# [23] = target: Neu5Ac(a2-3)Gal(b1-4)GlcNAc(b1-2)Man
# Summary of the method: as §1
# [24] = target: Neu5Ac(a2-3)Gal(b1-4)GlcNAc(b1-3)Gal(b1-3)GlcNAc
# Summary of the method: as §1
# [25] = target: Neu5Ac(a2-3)Gal(b1-4)GlcNAc(b1-3)Gal(b1-4)GlcNAc(b1-3)Gal(b1-4)GlcNAc
# Summary of the method: as §1
# [26] = target: Neu5Ac(a2-3)Gal(b1-4)GlcNAc(b1-3)Gal(b1-4)GlcNAc(b1-3)GalNAc
# Summary of the method: as §1
# [27] = target: Neu5Ac(a2-3)Gal(b1-4)[Fuc(a1-3)]GlcNAc(b1-6)[Neu5Ac(a2-3)Gal(b1-3)]GalNAc
# Summary of the method: as §1
# [28] = target: Neu5Ac(a2-6)Gal(b1-4)GlcNAc(b1-3)Gal(b1-4)GlcNAc(b1-6)[Gal(b1-3)]GalNAc
# Summary of the method: as §1
# [29] = target: Neu5Ac(a2-6)Gal(b1-4)GlcNAc(b1-6)GalNAc
# Summary of the method: as §1
# [30] = target: Neu5Ac(a2-8)Neu5Ac(a2-8)Neu5Ac(a2-3)Gal(b1-4)Glc
# Summary of the method: as §1
# [31] = target: Neu5Ac(b2-6)Gal(b1-4)GlcNAc
# Summary of the method: as §1
# [32] = target: Neu5Ac9Ac(a2-3)Gal(b1-3)GlcNAc
# Summary of the method: as §1
# [33] = target: Neu5Gc(a2-3)Gal(b1-4)[Fuc(a1-3)]GlcNAc
# Summary of the method: as §1
# Neu5Gc(a2-6)GalNAc = target: Neu5Gc(a2-6)GalNAc
# Summary of the method: as §1
binder,measurement,setting,value
B1,glycan array binding signal (z-score),[1],3.72
same,glycan array binding signal (z-score),Fuc(a1-2)Gal(b1-4)Glc,-0.216
same,glycan array binding signal (z-score),[2],2.81
same,glycan array binding signal (z-score),[3],0.519
same,glycan array binding signal (z-score),[4],1.66
same,glycan array binding signal (z-score),[5],3.65
same,glycan array binding signal (z-score),[6],-0.829
same,glycan array binding signal (z-score),[7],-0.664
same,glycan array binding signal (z-score),[8],3.46
same,glycan array binding signal (z-score),[9],3.13
same,glycan array binding signal (z-score),[10],0.359
same,glycan array binding signal (z-score),[11],-0.119
same,glycan array binding signal (z-score),[12],3.74
same,glycan array binding signal (z-score),[13],-0.532
same,glycan array binding signal (z-score),[14],0.374
same,glycan array binding signal (z-score),[15],-0.821
same,glycan array binding signal (z-score),[16],-1.04
same,glycan array binding signal (z-score),[17],-0.242
same,glycan array binding signal (z-score),GlcA(b1-6)Gal,4.61
same,glycan array binding signal (z-score),[18],-0.15
same,glycan array binding signal (z-score),[19],1.17
same,glycan array binding signal (z-score),[20],0.218
same,glycan array binding signal (z-score),[21],-0.144
same,glycan array binding signal (z-score),[22],0.384
same,glycan array binding signal (z-score),[23],2.91
same,glycan array binding signal (z-score),[24],-0.855
same,glycan array binding signal (z-score),[25],-1.07
same,glycan array binding signal (z-score),[26],0.244
same,glycan array binding signal (z-score),[27],3.72
same,glycan array binding signal (z-score),[28],0.521
same,glycan array binding signal (z-score),[29],3.21
same,glycan array binding signal (z-score),[30],0.249
same,glycan array binding signal (z-score),[31],-1.25
same,glycan array binding signal (z-score),[32],-1.02
same,glycan array binding signal (z-score),[33],3.02
same,glycan array binding signal (z-score),Neu5Gc(a2-6)GalNAc,-0.873
